Test results reported in PMC4336329 (PLoS ONE, 2015).
In all, about 310,000 compounds went through this assay and about 14,000 (4.5%) showed an effect of 50% or more. Effects have a minus sign here. This excerpt belongs to a sample that is enriched for strong results.

What follows are molecules tested against human ether-à-go-go-related gene (hERG) potassium channel (human, UniProt Q12809) (assay: primary screen, population patch clamp on CHO cells stably expressing hERG; higher = less effect of the substance).
human ether-à-go-go-related gene (hERG) potassium channel, sequence (Q12809 whole entry, looked up): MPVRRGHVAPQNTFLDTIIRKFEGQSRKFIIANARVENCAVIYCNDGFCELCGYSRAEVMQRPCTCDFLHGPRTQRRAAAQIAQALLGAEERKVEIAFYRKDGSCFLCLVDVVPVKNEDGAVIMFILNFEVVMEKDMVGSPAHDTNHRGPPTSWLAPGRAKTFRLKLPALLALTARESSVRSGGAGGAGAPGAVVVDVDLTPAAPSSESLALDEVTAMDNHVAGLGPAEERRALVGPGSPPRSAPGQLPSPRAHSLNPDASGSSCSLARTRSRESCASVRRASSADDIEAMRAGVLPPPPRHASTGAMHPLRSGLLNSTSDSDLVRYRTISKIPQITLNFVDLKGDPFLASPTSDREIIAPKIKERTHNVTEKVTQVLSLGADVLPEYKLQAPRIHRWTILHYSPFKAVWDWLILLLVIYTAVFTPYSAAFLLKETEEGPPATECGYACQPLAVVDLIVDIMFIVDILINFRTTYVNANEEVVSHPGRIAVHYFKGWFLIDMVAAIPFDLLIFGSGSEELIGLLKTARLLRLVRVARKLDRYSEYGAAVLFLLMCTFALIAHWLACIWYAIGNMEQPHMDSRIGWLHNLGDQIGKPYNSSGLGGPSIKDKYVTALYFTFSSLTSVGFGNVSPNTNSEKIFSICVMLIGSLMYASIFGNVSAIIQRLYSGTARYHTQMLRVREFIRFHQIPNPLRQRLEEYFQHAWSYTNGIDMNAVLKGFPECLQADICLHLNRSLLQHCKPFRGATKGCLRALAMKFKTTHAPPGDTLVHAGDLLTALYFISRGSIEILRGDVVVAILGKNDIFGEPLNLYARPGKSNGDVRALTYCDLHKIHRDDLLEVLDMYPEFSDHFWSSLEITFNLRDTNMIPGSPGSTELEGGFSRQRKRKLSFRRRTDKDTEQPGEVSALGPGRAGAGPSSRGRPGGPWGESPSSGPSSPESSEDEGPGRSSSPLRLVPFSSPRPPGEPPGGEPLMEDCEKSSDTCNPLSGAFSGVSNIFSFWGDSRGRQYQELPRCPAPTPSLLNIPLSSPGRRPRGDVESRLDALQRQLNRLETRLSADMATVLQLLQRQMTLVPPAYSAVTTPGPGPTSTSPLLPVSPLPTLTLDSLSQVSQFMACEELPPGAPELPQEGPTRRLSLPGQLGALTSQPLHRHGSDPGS
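Also: peak tail current of the secondary pulse compared with the same well before compound.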

For `O=C(c1ccccc1-c1nc(-c2ccc(Cl)cc2)no1)N1CCCC1`, which “hERG current change (%, negative = inhibition) at 10uM” value is on record?
Its value is 0.639%.

How did the “hERG current change (%, negative = inhibition) at 10uM” value turn out when `O=C(NCCCn1ccnc1)/C(=C/c1cccnc1)NC(=O)c1ccco1` was run?
Its value is 4.25%.

`COc1ccc(S(=O)(=O)NCC(c2ccc3c(c2)OCO3)N2CCN(C)CC2)cc1OC` (centres unmarked) was tested. Which “hERG current change (%, negative = inhibition) at 10uM” value did it give?
The value was -15.5%.

Which “hERG current change (%, negative = inhibition) at 10uM” value does the source give for `O=C(CNC(=O)c1ccco1)OCc1ccc(C(=O)Oc2ccccc2)cc1` here?
The value was -73.6%.

`COc1ccc(-c2csc(Nc3cccc(C)n3)n2)cc1C` was tested. Which “hERG current change (%, negative = inhibition) at 10uM” value did it give?
Its value is 5.87%.

How did the “hERG current change (%, negative = inhibition) at 10uM” value turn out when `Cc1cc(S(=O)(=O)N2CCCC2)ccc1OCC(=O)NCc1ccccn1` was run?
The value was 4.98%.

`Cl.Clc1ccc(OCCCN2CCc3ccccc3C2)c(Br)c1` was tested. Which “hERG current change (%, negative = inhibition) at 10uM” value did it give?
Its value is -34.8%.

`CC(=O)c1ccc(Oc2cc(C)nc(N3CCOCC3)n2)cc1` was tested. Which “hERG current change (%, negative = inhibition) at 10uM” value did it give?
The value was -13.3%.

`CSc1ccc(CN(C)C(=O)CNC(=O)CNS(=O)(=O)c2ccc(C)c(C)c2)cc1` was tested. Which “hERG current change (%, negative = inhibition) at 10uM” value did it give?
Its value is -24.1%.

Which “hERG current change (%, negative = inhibition) at 10uM” value does the source give for `O=C(Nc1ccc(Cl)cc1F)c1cc(S(=O)(=O)N2CCCCC2)ccc1F` here?
The value was -0.146%.

How did the “hERG current change (%, negative = inhibition) at 10uM” value turn out when `O=C(NC(=O)c1ccccc1)Nc1ccccc1O` was run?
The value was 14.7%.

Which “hERG current change (%, negative = inhibition) at 10uM” value does the source give for `CCOC(=O)c1ccc2ncc(C(=O)OCC)c(NCCCN3CCOCC3)c2c1` here?
Its value is -47.3%.

Which “hERG current change (%, negative = inhibition) at 10uM” value does the source give for `O=C(Nc1ccc(CN2CCCCC2)cc1)Nc1ccccc1Cl` here?
Its value is -59%.

With `CCCCC(CCC(=O)O)(C(=O)OCC)c1csc(Nc2ccc(C)cc2)n1` (centres unmarked) as the molecule, how does the “hERG current change (%, negative = inhibition) at 10uM” value read?
The value was -0.891%.

How did the “hERG current change (%, negative = inhibition) at 10uM” value turn out when `COc1ccc(C(C(=O)NC2CCCC2)N(C(=O)CNC(=O)c2ccco2)c2cccnc2)cc1` (centres unmarked) was run?
Its value is 14.7%.

With `N#C/C(=C\c1c(N2CCCCC2)nc2ccccn2c1=O)S(=O)(=O)c1ccccc1` as the molecule, how does the “hERG current change (%, negative = inhibition) at 10uM” value read?
The value was -40.7%.

`O=C(CN1N=C(c2ccccc2)CCC1=O)NCCCN1CCc2ccccc2C1` was tested. Which “hERG current change (%, negative = inhibition) at 10uM” value did it give?
Its value is -49.6%.

Which “hERG current change (%, negative = inhibition) at 10uM” value does the source give for `CCN(CC(=O)Nc1ccccc1OC)C(=O)c1ccc(N(C)S(=O)(=O)c2ccc(C)cc2)cc1` here?
Its value is -62.2%.

With `COc1ccc(C(=O)C2CCCN(C/C=C/c3ccccc3OC)C2)c(OC)c1` (centres unmarked) as the molecule, how does the “hERG current change (%, negative = inhibition) at 10uM” value read?
Its value is -77.5%.

For `COc1ccccc1N1CCN(S(=O)(=O)CCNC(=O)C2CCCCC2)CC1`, which “hERG current change (%, negative = inhibition) at 10uM” value is on record?
Its value is -20.7%.

For `CCOC(=O)c1ccccc1NC(=S)N1CCC(N2CCCCC2)CC1`, which “hERG current change (%, negative = inhibition) at 10uM” value is on record?
The value was -33.8%.

Which “hERG current change (%, negative = inhibition) at 10uM” value does the source give for `CCOc1ccccc1N(CC(=O)NC1CCCCC1)C(=O)CCC(=O)Nc1cc(C)ccn1` here?
Its value is 3.35%.

`O=C(CCn1c(=O)[nH]c2ccccc2c1=O)NCCCN1CCN(c2cccc(Cl)c2)CC1` was tested. Which “hERG current change (%, negative = inhibition) at 10uM” value did it give?
Its value is -65.4%.

With `Cc1ccccc1-n1nnnc1SCc1cc(=O)n2ccsc2n1` as the molecule, how does the “hERG current change (%, negative = inhibition) at 10uM” value read?
The value was -25.6%.

How did the “hERG current change (%, negative = inhibition) at 10uM” value turn out when `CC(C(=O)NCc1ccc2c(c1)OCO2)N1c2cccc3cccc(c23)S1(=O)=O` (centres unmarked) was run?
Its value is -22.7%.

For `COc1ccc(CN2CCN(C3CCC3)CC2CCO)c(F)c1` (centres unmarked), which “hERG current change (%, negative = inhibition) at 10uM” value is on record?
The value was 9.71%.
